# Article PMC10338342
# Experiments:
# Histone H3.1 = Histone H3.1 (UniProt P68431); test: cross-link between two proteins; cross-linking mass spectrometry
# Histone H4 = Histone H4 (UniProt P62805); test: as above
# Protein max = Protein max (UniProt P61244); test: cross-link between two proteins; cross-linking mass spectrometry; other
# Histone H2B type 1-J = Histone H2B type 1-J (UniProt P06899); test: cross-link between two proteins; cross-linking mass spectrometry
# Myc proto-oncogene protein, P01106, sequence (P01106 whole entry): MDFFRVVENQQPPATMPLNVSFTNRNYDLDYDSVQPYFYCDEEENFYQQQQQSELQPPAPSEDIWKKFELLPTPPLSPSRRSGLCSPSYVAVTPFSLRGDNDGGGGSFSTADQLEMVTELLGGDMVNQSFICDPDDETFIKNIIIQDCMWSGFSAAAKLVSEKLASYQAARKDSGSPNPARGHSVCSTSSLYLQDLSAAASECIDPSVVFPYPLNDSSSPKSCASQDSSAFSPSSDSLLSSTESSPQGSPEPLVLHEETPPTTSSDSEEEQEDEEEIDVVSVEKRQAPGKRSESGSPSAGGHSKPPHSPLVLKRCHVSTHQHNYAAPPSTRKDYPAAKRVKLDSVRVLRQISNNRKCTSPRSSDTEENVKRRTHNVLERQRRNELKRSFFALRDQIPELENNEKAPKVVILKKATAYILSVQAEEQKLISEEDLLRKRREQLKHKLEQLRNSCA
# Protein max, sequence (P61244 whole entry): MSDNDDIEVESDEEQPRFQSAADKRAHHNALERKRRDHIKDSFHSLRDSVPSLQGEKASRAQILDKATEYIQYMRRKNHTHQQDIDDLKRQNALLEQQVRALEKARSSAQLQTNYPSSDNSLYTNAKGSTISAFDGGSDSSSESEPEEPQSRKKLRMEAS
Substance,listed as a hit (Histone H3.1),listed as a hit (Histone H4),listed as a hit (Protein max),listed as a hit (Histone H2B type 1-J)
"Histone H2B type 1-J, P06899",yes,yes,–,–
"Myc proto-oncogene protein, P01106",–,–,yes,–
"Histone H2A type 1-B/E, P04908",yes,yes,–,yes
